Values joined by “and” are separate entries in the source; they are usually repeats but may differ in a detail not shown here. Identical values can stand only once. This is part of a sample that, as a whole, favours compounds with a hit. Of some 83,000 tested, about 20% had one in any assay.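 Single-concentration screen, 48 h exposure, 96-well plates. Endpoint: percent growth. Below 10 = active.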 Values without a mark were called inactive. Active and inactive are the calls of the source.
Test system: HL-60(TB) leukemia
Assay: NCI-60 one-dose screen, 48 h (100 = growth as untreated, 0 = no growth, -100 = all killed)
Conditions: 10 µM unless noted

SMILES | growth
O=[N+]([O-])c1ccc(Cl)c(S(=O)(=O)O)c1 | 96.4%
Cc1c[n+](Cc2ccc3ccccc3c2)cn1Cc1ccc2ccccc2c1 | -56.3% (active)
COc1cc(C(=O)NN=C2c3ccccc3-c3ccccc32)cc(OC)c1OC | 11.4%
O=C(Nc1ccc2cc3ccc(NC(=O)NC4CCCCC4)cc3nc2c1)NC1CCCCC1 | 99.3%
O=C(O)CNS(=O)(=O)c1ccc(OCCOc2ccc(S(=O)(=O)NCC(=O)O)cc2)cc1 | 98.7%
CNC(C)=O | 107%
O=C(/C=C/c1ccc[nH]1)c1ccc(-n2ccc(C(F)(F)F)n2)cc1 | -18.4% (active)
O=C(O)/C=C/C=C/c1ccccc1 | 106% and 112%
CC(C)(C(=O)c1cccnc1)c1cccnc1 | 99.5% and 126%
O=[N+]([O-])c1ccc(Nc2nc(NCCN3CCOCC3)ncc2[N+](=O)[O-])cc1 | 102%
CC[C@H](CC[C@@H](C)[C@H]1CC[C@H]2[C@@H]3CC=C4C[C@@H](O)CC[C@]4(C)[C@H]3CC[C@]12C)C(C)C | 125% and 100%
COc1cc2nc(Cl)nc(Nc3ccc(S(=O)(=O)Nc4nccs4)cc3)c2cc1OC | 102%
O=C1c2c(c3c4ccccc4[nH]c3c3ccc4ccccc4c23)C(=O)N1CCN1CCCCC1 | 9.19% (active)
O=c1c2cc(F)ccc2sc2c(Nc3ccncc3)nc3ccccc3c12 | 6.35% (active)
